Source: PubChem BioAssay
An excerpt weighted towards active compounds, which were near 19% of everything screened.
HT1080NT lethal – qHTS for induction of synthetic lethality in tumor cells producing 2HG: qHTS for the HT-1080-NT fibrosarcoma cell line. Potency, µM (doses to about 46.1 µM), inactives show at the highest dose activity, negative = less viability, most hits filed as cytotoxic. HT-1080-NT fibrosarcoma viability, CellTiter-Glo ATP luminescence, 48 h. 1.6% of 360,000 active. AID 686970, 2013;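 also: NT is the 2HG producing partner of a matched IDH1 knockdown line; 0% = DMSO-treated cells and -100% = media-only wells without cells; nearly all actives have a fitted effect of over 55% in size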
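Luminescent CellTiter-Glo readout after 48 hours of compound exposure at 37 degrees C defined viability of HT-1080-NT cells. Activity was normalized to DMSO wells and cell-free media wells; concentration-response curves were fitted and assigned curve classes.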
DT40 TDP1 no CPT – qHTS for Inhibitors of human tyrosyl-DNA phosphodiesterase 1 (TDP1): qHTS in cells in absence of CPT | DT40 Tdp1-/- hTDP1 cells, no CPT, ATP luminescence, 48 h | Potency, µM (titrated, usually from 46.2 µM), inactives show top-dose activity change, negative = growth inhibition, most hits filed as inhibitors | 15% of 420,000 active | AID 686978, 2013; also: nearly all actives have a fitted effect of over 55% in size
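Seeded 400 DT40-hTDP1 cells/well (vehicle DMSO, no 20 nM CPT); pinned compounds; ≥48 hr at 37 °C; CellTiter-Glo luminescence as viability measure.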
HT1080 IDH1KD tx – qHTS for induction of synthetic lethality in tumor cells producing 2HG: qHTS for the HT-1080-IDH1KD cell line. HT-1080 IDH1 knockdown viability, ATP luminescence, 48 h. Potency, µM (series often up to 46.1 µM), inactives show at the highest dose activity, negative = toxicity, hits mostly cytotoxic. 2% of 360,000 active. AID 686971, 2013;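 also: 0% = DMSO wells and -100% = cell-free medium wells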
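% activity derives from luminescence (CellTiter-Glo), normalised to DMSO and no-cell wells. HT-1080-IDH1KD cells, 750/well, had 48 h compound exposure at 37 °C.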
KB-V1 cytotox – qHTS assay for MDR1-selective chemotherapeutics: Primary screen using the drug-selected MDR subline cells KB-V1; KB-V1 MDR cells viability, CellTiter-Glo, 72 h; Potency, µM (top dose mostly 46.1 µM), most hits filed as cytotoxic; 3.4% of 400,000 active; AID 1347076, 2019; also: nearly all actives have a fitted effect of over 60% in size
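Luminescent ATP read-out (CellTiter-Glo, 10 min) measures survival of drug-selected KB-V1 MDR cells after 72 h, 37 degrees C compound exposure. Medium: phenol-red-free DMEM, 10% FBS. Values from fitted concentration-response curves.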
KB-3-1 cytotox – qHTS assay for MDR1-selective chemotherapeutics: Primary screen using the parental adenocarcinoma cell KB-3-1; KB-3-1 viability, CellTiter-Glo ATP luminescence, 72 h; Potency, µM (top dose mostly 46.1 µM), usual class: cytotoxic; 1.4% of 400,000 active; AID 1347075, 2019; also: nearly all actives have a fitted effect of over 60% in size
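KB-3-1 cells, DMEM (no phenol red) + 10% FBS; compound by pin transfer, 72 h, 37 °C. Readout: CellTiter-Glo luminescence after 10 min. Data normalized, curve-fitted.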
DT40 TDP1 CPT – qHTS for Inhibitors of human tyrosyl-DNA phosphodiesterase 1 (TDP1): qHTS in cells in presence of CPT; AID 686979, 2013; 12% of 420,000 active; chicken DT40 Tdp1-/-;hTDP1 cells + 20 nM CPT, ATP luminescence, 48 h; Potency, µM (top dose mostly 46.2 µM), for inactives: at the highest dose activity change, negative = growth inhibition, hits mostly inhibitors; also: nearly all actives have a fitted effect of over 55% in size
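Chicken DT40 Tdp1-/- cells stably complemented with human TDP1 were seeded at 400 cells/well in medium containing 20 nM camptothecin, exposed to pin-transferred compounds, and grown at 37 °C for at least 48 hr. Viability was read as ATP luminescence.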
* = called active by the depositor; i = inactive; ? = inconclusive; nt = no result given; [ ] = remark or other dose. Calls follow the shape of the dose curve; as a rule, active = well fitted curve in the direction sought with a large enough effect; inconclusive = small, poorly fitted or top-dose-only effect, or another doubt; inactive = no such curve, though single readings can be large; an effect the other way counts as inactive or inconclusive. Unless noted, % is scaled to controls: 0 for no effect and ±100 for the full control effect; potency is read from the fitted curve at half-maximal effect.

SMILES | HT1080NT lethal | DT40 TDP1 no CPT | HT1080 IDH1KD tx | KB-V1 cytotox | KB-3-1 cytotox | DT40 TDP1 CPT
Cn1c(Cn2nnc3ccccc32)nnc1SCC(N)=O | 8.6% | -11.5% | 10.5% | i | i | -16.1%
C=CCOC(=O)C(C#N)c1nc2ccccc2nc1N1CCC(C(=O)OCC)CC1 (configuration not stated) | -9.5% | 18.4µM* | 1.7% | i | i | ?
Cn1nnnc1SCCNCc1ccc(OCc2ccccc2)cc1 | nt | nt | nt | ? | i | nt
CC1(C(=O)NS(=O)(=O)Cc2cccc(Cl)c2)CCN1C(=O)c1ccc(C2CCCCC2)cc1 (configuration not stated) | 11.2% | -2.8% | 15.1% | i | i | -22.5%
O=C(Nc1ccc(OC(F)(F)F)cc1)c1ccccc1-n1cnnn1 | 1.4% | 7.0% | -2.4% | i | i | 2.5%
Cc1cccc(C(=O)c2c(N)sc3c2CCC(C)C3)c1 (configuration not stated) | 0.6% | ? | 5.1% | ? | i | ?
CCN1/C(=C/C=C/c2oc3ccc4ccccc4c3[n+]2CC)Oc2ccc3ccccc3c21 | ? | 0.184µM* | ? | i | ? | 0.651µM*
CCCOc1ccccc1N/C(=N/c1nc(C)cc(C)n1)NC(=O)COc1ccc(OC)cc1 | -14.6% | 16.4µM* | -12.6% | i | i | 20.6µM*
CSc1ccc(CNC(=O)C2CCCN(S(=O)(=O)N(C)c3ccc(F)cc3)C2)cc1 (configuration not stated) | nt | 20.6µM* | nt | i | 16.4µM* | 23.1µM*
CC(=O)c1ccc(S(=O)(=O)N2CCn3cccc3C2c2ccc(F)c(F)c2)cc1 (configuration not stated) | nt | 20.6µM* | nt | i | i | ?
CCOC(=O)C(C)n1nc(C)c2sc3ccccc3c2c1=O (configuration not stated) | 10.9% | ? | 6.0% | 20.6µM* | i | ?
CCCNC(=S)N1CCC(C(=O)c2ccc(Cl)cc2)CC1 | 0.1% | ? | -13.9% | i | i | 23.1µM*
Cc1ccc(NC(=O)C(Cc2ccccc2)NS(=O)(=O)c2cccs2)cc1Cl (configuration not stated) | nt | 2.5% | nt | i | i | -2.3%
COc1ccc(NC(=O)c2ccc(-c3ccccc3C(F)(F)F)o2)cc1 | -5.0% | 16.4µM* | -14.7% | i | i | ?
NS(=O)(=O)c1ccc(N/N=C2/CCCCC2C2CCCCC2)c([N+](=O)[O-])c1 (configuration not stated) | 18.4µM* | 10.3µM* | ? | i | ? | 20.6µM*
Cc1cc(C)nc(SCc2ccc(C(=O)N/N=C/c3ccccn3)cc2)n1 | -27.9% | 20.6µM* | ? | ? | i | ?
Cc1ccc(N2C(=O)C3C4C=CC(CC4)C3C2=O)cc1[N+](=O)[O-] (configuration not stated) | 3.5% | -19.4% | -1.1% | i | i | -0.8%
CCOC(=O)N1CCN(C(=O)c2ccc3c(c2)NC(=O)/C(=C\c2ccc(OC)c(OC)c2)S3)CC1 | 14.0% | 16.4µM* | 6.9% | i | ? | ?
Cc1cc(NC(=O)C(C)SCC(=O)N(C)CC(=O)Nc2ccccc2Br)no1 (configuration not stated) | -9.4% | -8.6% | -4.1% | i | i | -4.7%
CC(=O)c1cccc(Nc2nc(-c3ccccc3)nc3ccccc23)c1 | -4.5% | ? | ? | i | i | ?
CCOC(=O)c1c(C)[nH]c(C(=O)OC(C)C(=O)NCc2ccccc2)c1C (configuration not stated) | -6.9% | -15.9% | -0.6% | ? | i | ?
CCN(CC)c1ccc(/C=C(\C#N)c2ccccn2)cc1 | ? | 2.59µM* | ? | ? | ? | 2.59µM*
CCOc1ccc2nc(N(Cc3cccnc3)C(=O)c3ccco3)sc2c1 | nt | -13.4% | nt | nt | nt | -7.7%
